Measurements from PubChem BioAssay (NCI).
About 83,000 compounds went through this panel and 20% of them were active in at least one assay; those are over-represented in the sample as a whole.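 96-well plates, one dose, 48 hours. Percent growth reported; active if below 10.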 Activity calls are given as the source filed them.

Key:
Test in all cases: NCI-60 one-dose screen, 48 h (100 = growth as untreated, 0 = no growth, -100 = all killed)
Details in all cases: 10 µM unless noted
EKVX NSCLC = test system: EKVX NSCLC
SN12C renal = test system: SN12C renal
UO-31 renal = test system: UO-31 renal
ACHN renal = test system: ACHN renal
CAKI-1 renal = test system: CAKI-1 renal
A498 renal = test system: A498 renal
CCRF-CEM leukemia = test system: CCRF-CEM leukemia
MOLT-4 leukemia = test system: MOLT-4 leukemia
SR leukemia = test system: SR leukemia
TK-10 renal = test system: TK-10 renal

Measured: growth

O=c1/c(=C\c2ccc(-c3ccccc3)o2)sc2nc(-c3ccccc3)nn12
inactive: EKVX NSCLC 99.9% | SN12C renal 97.3% | UO-31 renal 89% | ACHN renal 102% | CAKI-1 renal 96.4% | A498 renal 84.3% | CCRF-CEM leukemia 101% | MOLT-4 leukemia 108% | SR leukemia 102%

Cc1[nH]nc2ncc(C#Cc3cncc(C(=O)Nc4ccc(CN5CCN(C)CC5)c(C(F)(F)F)c4)c3)cc12
inactive: EKVX NSCLC 54.9% | CCRF-CEM leukemia 20.9% | MOLT-4 leukemia 20.4% | SR leukemia 19.6%
active: SN12C renal 7.71% | UO-31 renal -6.87% | ACHN renal 4.36% | CAKI-1 renal -27.9% | A498 renal -17.7%

COc1ccc(Cc2nn(CC(=O)N/N=C/c3ccc(Cl)cc3)c(=O)c3c(C)noc23)cc1
inactive: EKVX NSCLC 88.8% | SN12C renal 66% | UO-31 renal 84.9% | ACHN renal 72.7% | CAKI-1 renal 80.8% | A498 renal 90.5% | CCRF-CEM leukemia 74.8% | MOLT-4 leukemia 89.7% | SR leukemia 53.9%

CN(C)CCCNc1c2ccc(Cl)cc2nc2c1oc1ccc(Cl)cc12
inactive: EKVX NSCLC 44.4% | UO-31 renal 45.2% | A498 renal 37.9%
active: SN12C renal -74.4% | ACHN renal -96.8% | CAKI-1 renal -85% | CCRF-CEM leukemia 2.17% | MOLT-4 leukemia -4.89% | SR leukemia -12.3%

N#Cc1nc(-c2ccccc2)oc1S(N)(=O)=O
active: SR leukemia 3.32%
inactive: EKVX NSCLC 97.5% | SN12C renal 49.6% | UO-31 renal 72.3% | ACHN renal 73% | CAKI-1 renal 63.1% | A498 renal 83.1% | CCRF-CEM leukemia 14.6% | MOLT-4 leukemia 41.4%

NS(=O)(=O)c1cccc(Nc2nc(SCC(=O)c3ccc(Cl)cc3)nc3ccccc23)c1
inactive: EKVX NSCLC 77.4% | SN12C renal 63.4% | UO-31 renal 84.2% | ACHN renal 77.6% | CAKI-1 renal 62.3% | A498 renal 85.2% | CCRF-CEM leukemia 85.7% | MOLT-4 leukemia 82.8% | SR leukemia 59.2%

Clc1ccc2oc3c(OCCCn4ccnc4)c4ccccc4nc3c2c1
inactive: EKVX NSCLC 71.9% | SN12C renal 56.3% | UO-31 renal 43.9% | ACHN renal 34.8% | CAKI-1 renal 38.5% | CCRF-CEM leukemia 59.6% | MOLT-4 leukemia 24.7% | SR leukemia 32.5%
active: A498 renal 8.47%

CN(C)c1ccc(-c2c(NC(C)(C)C)nc3c(OCCc4ccccc4)cccn23)cc1
inactive: SN12C renal 12.5% | ACHN renal 17.7% | CAKI-1 renal 11.7% | A498 renal 24.5%
active: EKVX NSCLC 8.16% | UO-31 renal 4.11% | CCRF-CEM leukemia 5.5% | MOLT-4 leukemia 1.16% | SR leukemia -0.837%

COc1cc(OC)c(C2C(Cl)C(=O)N2Nc2ncnc3ccccc23)cc1OC (stereo not given)
inactive: EKVX NSCLC 95.3% | SN12C renal 98.3% | UO-31 renal 78.8% | ACHN renal 90.5% | CAKI-1 renal 91.8% | A498 renal 97.2% | CCRF-CEM leukemia 102% | MOLT-4 leukemia 105% | SR leukemia 104%

OC1CCN(CCCOc2c3ccccc3nc3c2oc2ccccc23)CC1
active: EKVX NSCLC -13.7% | SN12C renal -1.2% | UO-31 renal -34.4% | ACHN renal -39% | CAKI-1 renal -36.7% | A498 renal -78.8% | CCRF-CEM leukemia 6.02% | MOLT-4 leukemia 3.82% | SR leukemia -3.77%

O=C(O)CCCCCN1C(=O)/C(=C/c2ccc(O)c(O)c2)SC1=S
inactive: EKVX NSCLC 97% | SN12C renal 98.5% | UO-31 renal 90.4% | ACHN renal 109% | CAKI-1 renal 102% | A498 renal 101% | CCRF-CEM leukemia 105% | MOLT-4 leukemia 106% | SR leukemia 107%

N[C@@H](Cc1cn(-c2c3ccccc3nc3ccccc23)nn1)C(=O)O
inactive: EKVX NSCLC 101% | SN12C renal 98.2% | UO-31 renal 89.6% | ACHN renal 93.5% | CAKI-1 renal 93.8% | A498 renal 102% | CCRF-CEM leukemia 97.3% | MOLT-4 leukemia 99.1% | SR leukemia 86%

COc1cc(OC)c(C2SCC(=O)N2Nc2ncnc3ccccc23)cc1OC (stereo not given)
inactive: EKVX NSCLC 100% | SN12C renal 103% | UO-31 renal 89.7% | ACHN renal 106% | CAKI-1 renal 94% | A498 renal 81.8% | CCRF-CEM leukemia 107% | MOLT-4 leukemia 105% | SR leukemia 104%

CS(=O)(=O)c1ccc(-c2nc3ccccn3c2-c2nc3ccc([N+](=O)[O-])cc3[nH]2)cc1
inactive: EKVX NSCLC 91% | SN12C renal 94.8% | UO-31 renal 77.7% | ACHN renal 88.6% | CAKI-1 renal 86.2% | A498 renal 87.5% | CCRF-CEM leukemia 101% | MOLT-4 leukemia 90.3% | SR leukemia 95.2%

Oc1c(Cl)cc(Cl)c2ccc(CN3CCCCC3)nc12
inactive: EKVX NSCLC 30.6% | SN12C renal 42.9% | UO-31 renal 35.7% | ACHN renal 29.4% | CAKI-1 renal 36.2% | A498 renal 49.9% | CCRF-CEM leukemia 18.6% | MOLT-4 leukemia 26.1% | SR leukemia 18.8%

CNC(=O)c1cc(-c2ccc(NC(=O)Nc3ccc(N4CCOCC4)c(C(F)(F)F)c3)cc2)nc2cccnc12
inactive: EKVX NSCLC 76.6% | SN12C renal 41.6% | UO-31 renal 43.2% | ACHN renal 50.8% | CAKI-1 renal 64% | A498 renal 79.9% | CCRF-CEM leukemia 40.5% | MOLT-4 leukemia 34.6% | SR leukemia 13.6%

Clc1ccc2c(OCCCN3CCOCC3)c3oc4ccccc4c3nc2c1
inactive: EKVX NSCLC 34.6% | SN12C renal 30.4% | UO-31 renal 22.2% | ACHN renal 15.3% | CAKI-1 renal 19.7% | A498 renal 13.6% | MOLT-4 leukemia 11.7% | SR leukemia 11.9%

CN1CCN(Cc2ccc(NC(=O)c3cncc(C#Cc4cnc5[nH]ncc5c4)c3)cc2C(F)(F)F)CC1
inactive: EKVX NSCLC 55.4% | SN12C renal 14.4% | TK-10 renal 49.7% | CCRF-CEM leukemia 20.1% | MOLT-4 leukemia 16.9% | SR leukemia 10.6%
active: ACHN renal 8.5% | CAKI-1 renal -13.2% | A498 renal -5.79%

OC1CCN(CCCOc2c3ccc(Cl)cc3nc3c2oc2ccc(Cl)cc23)CC1
inactive: EKVX NSCLC 34.7% | SN12C renal 23.2%
active: UO-31 renal 7.4% | ACHN renal -98.4% | CAKI-1 renal 3.71% | A498 renal -7.6% | MOLT-4 leukemia 0.17% | SR leukemia -39.3%

C[C@@H](Nc1c(C#N)cnc2ccc(-c3cnc(N)nc3)cc12)c1ccccc1
inactive: SN12C renal 11.8%
active: EKVX NSCLC 4.11% | UO-31 renal 4.65% | ACHN renal 6.57% | CAKI-1 renal 1.83% | A498 renal -37.8% | MOLT-4 leukemia 0.24% | SR leukemia 7.92%

CN(C)CCCNc1c2ccc(Cl)cc2nc2c1oc1ccccc12
inactive: UO-31 renal 12.3%
active: EKVX NSCLC -26.7% | SN12C renal 6.3% | ACHN renal -36.5% | CAKI-1 renal 6.06% | A498 renal 8.64% | MOLT-4 leukemia -1.03% | SR leukemia -18.8%

COc1cc2nc(-c3ccc(Cl)cc3)cc(OCCCNCC3CCCO3)c2cc1OC (stereo not given)
inactive: EKVX NSCLC 67.1% | SN12C renal 47.3% | UO-31 renal 57.3% | ACHN renal 46.6% | CAKI-1 renal 17.3% | A498 renal 47.9% | MOLT-4 leukemia 40.6% | SR leukemia 19.5%

Nc1c(C(=O)c2ccc(Br)cc2)oc2nc(-c3cnccn3)cc(-c3cccs3)c12
inactive: EKVX NSCLC 102% | SN12C renal 97.9% | UO-31 renal 87.1% | ACHN renal 103% | CAKI-1 renal 95.2% | CCRF-CEM leukemia 100% | MOLT-4 leukemia 95% | SR leukemia 91.7%

COc1cc(/C=C/C(=O)c2ccc(C)cc2)ccc1Oc1nc(NCCO)nc(N2CCOCC2)n1
active: CCRF-CEM leukemia 3.44% | MOLT-4 leukemia 0.537% | SR leukemia -3.65%
inactive: EKVX NSCLC 67.8% | SN12C renal 74% | UO-31 renal 51.5% | ACHN renal 55.7% | CAKI-1 renal 50.4%

C=CCn1c(SCC(=O)c2ccc(Br)cc2)nnc1-c1c[nH]c2ccccc12
inactive: EKVX NSCLC 92.8% | SN12C renal 95.6% | UO-31 renal 68.4% | ACHN renal 88.3% | CAKI-1 renal 90.2% | MOLT-4 leukemia 91.2% | SR leukemia 88.7%

Clc1ccc2c(NCCCN3CCOCC3)c3oc4ccccc4c3nc2c1
inactive: EKVX NSCLC 62.6% | SN12C renal 29.9% | UO-31 renal 40.1% | ACHN renal 19.3% | CAKI-1 renal 30.4% | A498 renal 33.7% | CCRF-CEM leukemia 32.8% | MOLT-4 leukemia 10.6%
active: SR leukemia 8.11%

COc1cc(/C=C/C(=O)c2cc(OC)c(OC)c(OC)c2)ccc1OCc1ccc(F)cc1
inactive: EKVX NSCLC 51.2% | SN12C renal 67.9% | UO-31 renal 45.4% | ACHN renal 64.8% | CAKI-1 renal 45.8% | MOLT-4 leukemia 46.2% | SR leukemia 16.3%

O=C(N/N=C/c1ccc([N+](=O)[O-])s1)c1[nH]c2ccc(Br)cc2c1-c1ccccc1
inactive: SN12C renal 17.5% | UO-31 renal 46.6% | ACHN renal 12.7% | CAKI-1 renal 23.6% | CCRF-CEM leukemia 16.1%
active: EKVX NSCLC 9.91% | MOLT-4 leukemia 9.21% | SR leukemia 7.33%

CC(C)(O)c1cncc(-c2ccc3ncnc(N4CCc5cc(F)c(Cl)cc54)c3c2)c1
active: EKVX NSCLC -2.39% | UO-31 renal 6.25% | A498 renal -39.6% | MOLT-4 leukemia 0.627%
inactive: SN12C renal 18.6% | ACHN renal 11.3% | CAKI-1 renal 10.6% | SR leukemia 18%

CCCSc1nc(Nc2ccc(/C(C)=N\NC(N)=S)cc2)c(C#N)c(-c2ccc(OC)cc2)n1
active: CAKI-1 renal -7.3%
inactive: EKVX NSCLC 74.8% | SN12C renal 33.5% | TK-10 renal 33.4% | ACHN renal 47.2% | A498 renal 101% | CCRF-CEM leukemia 89.2% | MOLT-4 leukemia 80.4% | SR leukemia 74.2%

O=C1Nc2cc(Cl)ccc2/C1=C\c1ccc(OCc2ccc([N+](=O)[O-])cc2)cc1
inactive: EKVX NSCLC 82.5% | SN12C renal 79.5% | UO-31 renal 50.7% | ACHN renal 43% | CAKI-1 renal 64.6% | A498 renal 81% | MOLT-4 leukemia 97.4% | SR leukemia 87.5%
